Screening results: PubChem BioAssay, National Center for Advancing Translational Sciences (NCATS)
Most compounds without a hit are left out; they make up all but 1.3% or so of the library.
IL2 activator – qHTS of IL-2 Activators | IL-2 activation reporter assay, cell-based qHTS; stimulated with anti-CD3/CD4/CD28 beads; in transgenic mouse T cells | activation, % (series mostly up to about 46 µM) | 0.065% of 360,000 active | AID 652025, 2013; in the data active means activation above about 50%; inconclusive means mostly about 30% to 49%
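First, unstimulated transgenic mouse T cells were exposed to compound for 60 min. Next, anti-CD3/anti-CD4-coated beads with anti-CD28 were added. Finally, after 18 h at 37 degrees C, EGFP and DsRed were imaged.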
PKM2 act – qHTS Assay for Activators of Human Muscle isoform 2 Pyruvate Kinase. Potency, µM (series often up to 57.5 µM), usual class: activators. purified PKM2, Kinase-Glo ATP luminescence, activation; response scale: 0% is enzyme alone, no compound. 0.34% of 260,000 active. Pyruvate kinase PKM (Homo sapiens), P14618; further: nearly all actives have a fitted effect of over 55% in size
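Kinase-Glo luminescence reports ATP generated from ADP (0.1 mM) and PEP (0.5 mM) by purified hPK-M2 after 1 h at room temperature, pH 7.2 imidazole buffer; intermediate enzyme activity allows detecting inhibitors and activators.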
a7 integrin act – qHTS for Activators of Integrin-Mediated Alleviation for Muscular Dystrophy | alpha7betagal myoblasts, beta-gal FDG fluorescence, 48 h | AID 624291, 2012 | 0.064% of 350,000 active | Potency, µM (series often up to 38.3 µM), usual class: activators; further: nearly all actives have a fitted effect of over 60% in size
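alpha7betagal+/- myoblasts (passage 13, 250/well) treated 48 h at 37C with compounds at 1:260 dilution of DMSO stock. Lysed, then beta-galactosidase activity read as FDG fluorescence (ex 480/em 540) after 30 min, with pre-read for autofluorescence.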
Apoferritin bind – qHTS Assay for Identification of Novel General Anesthetics | Ferritin light chain (Equus caballus), P02791 | Potency, µM (titrated, usually from 77.5 µM), most hits filed as inhibitors | apoferritin/1-aminoanthracene competitive binding, fluorescence | 0.074% of 350,000 active; further: nearly all actives have a fitted effect of over 20% in size
Target sequence (P02791 2-175 limits assumed): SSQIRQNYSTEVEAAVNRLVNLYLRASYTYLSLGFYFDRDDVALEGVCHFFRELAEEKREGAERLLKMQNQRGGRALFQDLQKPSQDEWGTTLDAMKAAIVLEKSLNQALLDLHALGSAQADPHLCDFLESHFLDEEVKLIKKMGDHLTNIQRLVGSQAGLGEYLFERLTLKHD
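Concentration-response curves derived by four-parameter Hill fitting of normalized fluorescence, where compounds displaced 1-AMA from 10 uM horse apoferritin following a brief 10 min room-temperature incubation; propofol titration acted as positive control.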
BRCA1 expr act – qHTS Assay to Identify Small Molecule Activators of BRCA1 Expression. MCF7-BRCA1-FFLuc reporter, luminescence, 48 h; response scale: scaled: vehicle 0%, 10 µM genistein 100%. 1.1% of 380,000 active. AID 624202, 2012. Potency, µM (titrated, usually from 46.1 µM), usual class: activators; further: nearly all actives have a fitted effect of over 80% in size
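Using MCF7 cells harboring a BRCA1 firefly luciferase reporter, plated 2 h before compound pinning, the screen measured luminescence after 48 h incubation. Responses were normalized to DMSO and 10 microM genistein, then fitted for concentration-effect.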
Each line names hits and unclear results; the compound was inactive in the other large screens. Unless noted, the call rests on the fitted dose curve; in most records, active means well fitted curve in the direction sought with a large enough effect; inconclusive means small, poorly fitted or top-dose-only effect, or another doubt; inactive means no such curve, though single readings can be large; an effect the other way counts as inactive or inconclusive.

COc1cccc(NC(=O)/C=C/c2ccccc2[N+](=O)[O-])c1	BRCA1 expr act 3.16µM
Cc1ccc(S(=O)(=O)NNC(=O)c2ccc(C(=O)N(c3ccccc3)c3ccccc3)cc2)cc1	none (no result: IL2 activator, PKM2 act, a7 integrin act, Apoferritin bind)
Cn1c(=O)c2c(-c3ccc(Cl)cc3)ccnc2n(C)c1=O	none (no result: IL2 activator, PKM2 act, a7 integrin act)
Cc1ccc(Nc2nc(COC(=O)C3CC3)cs2)cc1	Apoferritin bind inconclusive, BRCA1 expr act 10µM
CC(=O)NCCc1nc2cc(NC(=O)c3cccc([N+](=O)[O-])c3)ccc2n1C	BRCA1 expr act 5.62µM (no result: PKM2 act)
CCc1cccc(CC)c1NC(=O)CCCSc1nc2ccccc2s1	none
Cc1ccc2c(C)c(C(=O)N(C)C(C)c3ccon3)oc2c1C (stereo not given)	BRCA1 expr act 10µM
CC(C)Oc1ccc(CNC(=O)C2CCN(C(=O)N3CCOc4ccccc43)CC2)cc1	none
NS(=O)(=O)c1ccc(N/C=C\C(=O)c2ccc(F)cc2)cc1	BRCA1 expr act 1µM
CCOC(=O)N/N=C(C)/C=C/c1ccccc1	none
COc1ccc(NC(=O)c2cccnc2)c([N+](=O)[O-])c1	none
C/C(=N\NC(=O)c1ccoc1C)c1ccccc1	BRCA1 expr act 3.98µM
COc1ccc(C(=O)Nc2nc3ccccc3s2)cc1	none
O=C(NCc1cccs1)c1cc(-c2cccc(Cl)c2)on1	none
COc1cccc(NS(=O)(=O)c2cc3c(cc2C)NC(=O)CO3)c1	PKM2 act 1.78µM
Cc1ccc2nc(N(Cc3cccnc3)C(=O)CCOc3ccccc3)sc2c1	none (no result: IL2 activator, PKM2 act, a7 integrin act, BRCA1 expr act)
COc1ccc(NC(=O)c2ccccc2)c([N+](=O)[O-])c1	a7 integrin act inconclusive, BRCA1 expr act 7.94µM
CC(=O)Nc1ccc(Oc2cc(N)cc([N+](=O)[O-])c2)cc1	none
O=C(Cc1ccccc1Nc1c(Cl)cccc1Cl)OCO/N=[N+](\[O-])N1CCCC1	none (no result: IL2 activator, PKM2 act, a7 integrin act, BRCA1 expr act)
COC(=O)c1cccc(-n2c(CCC(=O)O)ccc2-c2cccs2)c1	PKM2 act 18µM
COc1ccc(C2CC(c3ccc(C)o3)=NN2C(C)=O)cc1 (stereo not given)	BRCA1 expr act 6.31µM
C/C(=C\c1ccccc1)C(=O)Nc1ccc(Cl)cn1	a7 integrin act inconclusive, BRCA1 expr act 7.9µM
c1ccc(CSc2nnc(-c3cccnc3)o2)cc1	BRCA1 expr act 7.9µM
COc1ccc2nc3ccccc3nc2c1	BRCA1 expr act 13µM
COc1ccc(NC(=O)c2cc(C)on2)cc1OC	none
COc1ccc(NC(=O)c2cccnn2)cc1	BRCA1 expr act 13µM (no result: PKM2 act)
CCCCCC(=O)NNC(=O)Nc1ccccc1	none
Cc1c(-c2ccccc2)n[nH]c1C(=O)NN	BRCA1 expr act inconclusive
O=C(NCc1cccs1)c1cc(-c2ccc(O)cc2)on1	BRCA1 expr act 8.9µM
COc1ccccc1/C=C/c1cncc(/C=C/c2ccccc2OC)c1	none (no result: IL2 activator, PKM2 act, a7 integrin act, Apoferritin bind)
CCN(Cc1ccccc1)C(=O)CCc1nnc(CCCc2ccccc2)o1	BRCA1 expr act 11µM
CCOc1ccc(N2C(=O)N(Cc3ccc(C)cc3C)c3ccccc3S2(=O)=O)cc1	none (no result: IL2 activator, PKM2 act, a7 integrin act, BRCA1 expr act)
CCc1ccc2[nH]c(=O)c(CN(Cc3cccnc3)Cc3nnnn3Cc3ccccc3)cc2c1	none (no result: IL2 activator, PKM2 act, a7 integrin act, Apoferritin bind)
O=C(N/N=C1\CCCCc2ccccc21)c1ccccn1	Apoferritin bind inconclusive, BRCA1 expr act 13µM
